The sample as a whole holds a higher share of hits than the screen did.
RMI-FANCM inh – RMI-FANCM interaction inhibition; AID 1159607; hit rate 0.58% among 70,000; FP signal (polarization) at 33 µM; Fluorescence polarization, RMI core complex with F-MM2 peptide; active compounds read low; in the data active = FP signal below about 40
The depositor's hits bear a star; ! = a repeat was not active.

SMILES | RMI-FANCM inh
CC(C)(C)[C@]1(O)CCN2C[C@H]3c4ccccc4CCc4cccc(c43)[C@@H]2C1 | 43*!
c1ccc2c(c1)Nc1nc3ccccc3nc1N2 | -3*
CCCN1CCCc2cc(CCNS(=O)(=O)c3ccc(OC)c(F)c3)ccc21 | 192
Cc1nc2sc3c(c2c(=O)o1)CCCC3 | 53
Cc1ccc(NC(=O)C(=O)NCC2CCN(C(C)C)CC2)cc1Cl | 78
Cc1nc2cccc(C)n2c(=O)c1NC(=O)c1cc(Br)ccc1Cl | 58
OCc1nc2ccccc2n1Cc1ccc(Cl)c(Cl)c1 | 55
COCCCN1COc2ccc3cc(-c4cc(OC)ccc4OC)c(=O)oc3c2C1 | 35*
CC(C)N1CCc2c(sc(N)c2C(N)=O)C1 | -30*
Cc1cccc(C(=O)O)c1O | 60
CC(C)=CCSc1nnc2c(n1)[nH]c1ccccc12 | 64
CN(C)S(=O)(=O)c1ccc(C(=O)NCc2nnc(SCc3ccc([N+](=O)[O-])cc3)o2)cc1 | 56
Cc1cc(C)n(C(=O)c2sccc2S(=O)(=O)N(C)c2ccc(F)c(F)c2)n1 | 58
COc1ccc(-c2cc3nc(C)cc(C)n3n2)cc1OC | 64
Cc1cc(SCC(=O)Nc2nc(-c3ccccc3)ns2)nc2ccccc12 | 59
CC(C)(C)NC(=O)NCC(c1ccsc1)N1CCOCC1 (stereo not drawn) | 66
O=C1Sc2cccc3cccc1c23 | 58*
CCCCOc1ccc(C(=O)NCCc2ccc3c(c2)CCCN3C)cc1 | 65
COc1ccc(-c2nnc(NC(=O)Cc3ccc(C)c(C)c3)o2)cc1 | 71
COc1ccc(CC#N)cc1OC | 59
CCOC(=O)c1oc2nc3c(c(-c4cccnc4)c2c1N)CCc1ccccc1-3 | 37*
CCOc1ccc(-c2csc(NC(=O)C3CCCCC3)n2)cc1 | 71
Cc1ccc(C)c(CN2CCN(c3nc4c(c(=O)[nH]c(=O)n4C)n3Cc3cc(C)ccc3C)CC2)c1 | 59
COc1cc(O)c2c(=O)c(-c3ccc(O)cc3)coc2c1 | 51
COC(=O)c1ccc(CSc2nc(=O)n3ccc(C)cc3n2)o1 | 48
SMILES | RMI-FANCM inh
C[C@H](CCC(=O)O)[C@H]1CC[C@H]2[C@@H]3[C@H](O)C[C@@H]4C[C@H](O)CC[C@]4(C)[C@H]3CC[C@]12C | 42
COc1ccc(C)cc1S(=O)(=O)NCC1CCN(Cc2ccccc2)CC1 | 81
O=C(Nc1ccc(Nc2ccc(-n3cccn3)nn2)cc1)c1cc2ccccc2oc1=O | 54
COCCNC(=O)Cc1cn(Cc2ccc(F)cc2)c2ccccc12 | 65
C(=N/Nc1nnc(-c2ccccc2)c(-c2ccccc2)n1)/c1ccncc1 | 56
CC(C)N1CCc2c(sc(NC(=O)c3c(F)cccc3F)c2-c2nc3ccccc3s2)C1 | -10*
O=C(NCc1cccnc1)C(=O)NCC1OCCN1C(=O)c1ccc(Cl)cc1 (stereo not drawn) | 60
Cc1[nH]c2ccccc2c1C(Nc1ccccc1F)c1ccccn1 (stereo not drawn) | 97
O=[N+]([O-])c1ccc(Sc2ccccc2)c(Cl)c1 | 53
COC(=O)C1=C(C)Nc2[nH]ncc2C1c1ccccc1 (stereo not drawn) | 69
O=C1N=C(N2CCN(c3ccccc3F)CC2)S/C1=C\c1cccnc1 | 66
CCN(Cc1ccccc1)C(=O)CCN1C(=O)/C(=C\c2ccco2)SC1=S | 22*
Oc1ccc(Cl)cc1C=Nc1cccc(C(F)(F)F)c1 | 50
CN(C)c1ccc(/C=C/C#N)cc1 | 73
Cn1nccc1C(=O)Nc1sc(-c2ccccc2)cc1C(N)=O | 71
O=C(Cc1csc(SCc2ccc(Cl)cc2)n1)NCc1ccccn1 | 54
O=C(O)c1ccc2c(c1)OCCO2 | 53
CCOC(=O)c1cnc2cc(C(F)(F)F)ccc2c1Nc1ccc(S(=O)(=O)N(C)C)cc1 | 65
COc1ccc2nc(-c3ccc(F)c(NC(=O)c4ccccc4C)c3)cn2n1 | 98
CCOC(=O)N1CCc2c(sc(NC(=O)c3cccc(C)c3)c2C(N)=O)C1 | 65
O=C(c1ccc2c(c1)OCO2)N1CCN(Cc2nc(-c3cccs3)cs2)CC1 | 60
CCOc1ccc(C2NCCn3cccc32)cc1 (stereo not drawn) | 75
O=C(OC[C@H]1O[C@H](OC(=O)c2cc(O)c(O)c(OC(=O)c3cc(O)c(O)c(O)c3)c2)[C@H](OC(=O)c2cc(O)c(O)c(OC(=O)c3cc(O)c(O)c(O)c3)c2)[C@@H](OC(=O)c2cc(O)c(O)c(OC(=O)c3cc(O)c(O)c(O)c3)c2)[C@@H]1OC(=O)c1cc(O)c(O)c(OC(=O)c2cc(O)c(O)c(O)c2)c1)c1cc(O)c(O)c(OC(=O)c2cc(O)c(O)c(O)c2)c1 | 29*
CCN1CCc2c(sc(NC(=O)c3ccc(S(=O)(=O)N4CCC(C)CC4)cc3)c2C(=O)OC)C1 | 51
O=C(O)C=Cc1ccc(O)c(O)c1 | 60
SMILES | RMI-FANCM inh
CCOc1ccc(NC(=O)CSc2nccn3nc(-c4ccc(CC)cc4)cc23)cc1 | 103
COc1cc(NS(=O)(=O)c2ccc3ccccc3c2)ccc1N1CCCCC1=O | 52
Cc1csc(SCCCNC(=O)Nc2cc(C)on2)n1 | 51
O=C(CN1CCN(c2ccc(Cl)cc2)CC1)Nc1ccc(Br)cc1 | 57
Cc1ccc(S(=O)(=O)CC(=O)Nc2sc3c(c2C(N)=O)CCN(C(C)C)C3)cc1 | 57
COc1cccc2sc(NC(=O)c3ccccc3F)nc12 | 63
O=C1C(=Cc2ccc(-c3ccc(C(F)(F)F)cc3[N+](=O)[O-])o2)C(=O)c2ccccc21 | 59
COc1ccc2nc(NC(=O)c3ccc(C(=O)c4ccccc4)cc3)sc2c1 | 66
C(=C\c1ccccc1)/CN1CCN(C(c2ccccc2)c2ccccc2)CC1 | 54
CSc1cccc(NC(=O)CSc2nc3c(-c4ccccc4)c[nH]c3c(=O)n2C)c1 | 129
COc1ccc(-c2cc(-c3ccc(C)c(C)c3)nc(SCC(=O)NCc3ccc4c(c3)OCO4)c2C#N)cc1OC | 104
COC(=O)c1ccc2nc(NC(=O)c3ccnn3C)sc2c1 | 66
Cc1cc(F)ccc1S(=O)(=O)ON1C(=O)c2ccccc2C1=O | 27*
CCC1CCCCN1S(=O)(=O)c1ccc(C(=O)Nc2nc(-c3cc4cccc(OC)c4o3)cs2)cc1 (stereo not drawn) | 19*
O=C(/C=C/c1ccc([N+](=O)[O-])cc1)Nc1ccccc1-c1nc2ccccc2[nH]1 | 75
O=c1c2scc(-c3cccc(Cl)c3)c2ncn1Cc1cc(=O)n2ccccc2n1 | 16*
C=Cc1c(C)c2cc3[nH]c(cc4nc(cc5nc(cc1[nH]2)C(C)=C5CCC(=O)O)C(CCC(=O)O)=C4C)c(C)c3C=C | 40
COc1ccccc1CNC(=O)c1ccc(Cn2c(C)nc3ccccc32)o1 | 63
Cc1nn(-c2ccccc2)c(N2CCCCC2)c1/C=N\Nc1nc2ccccc2s1 | 8*
Cc1ccc(C)c(Cn2cnc3c(-c4cccc(Cl)c4)csc3c2=O)c1 | 66
COc1ccccc1N1CCN(c2nc(Nc3ccc(C)cc3)c3nccnc3n2)CC1 | 59
O=C(Cc1nc2ccccc2s1)c1ccc(O)cc1O | 24*
COc1cc2cc(C(=O)O)cc(-c3ccc(C)cc3)c2cc1OC | 60
COc1cccc(-c2cn3c(C(=O)Nc4ccc(OC(F)(F)F)cc4)csc3n2)c1 | 66
COc1cccc(N2CC(=O)N(/N=C\c3ccc(Cl)cc3)CC2=O)c1 | 50
O=C(O)CC1C(=O)NCCN1Cc1ccccn1 (stereo not drawn) | 52
COc1ccc(CC(=O)NCCN2CCN(c3ccccc3OC)CC2)cc1 | 63
CCOC(=O)c1c(NC(=S)Nc2cc(C)ccn2)sc(C)c1C | 50
CCOC(=O)c1c(NC(=O)c2cc(S(=O)(=O)C(C)C)c(SC)s2)sc(C)c1C | 37*

Compound activity: PubChem BioAssay, Small Molecule Screening Facility, UW Madison
